What was measured:
Experiment in all cases: log2 ratio of Biotin-Ahx-Ub-VS probe labelling (fragment/DMSO); higher = less target engagement (more negative = stronger competition), active = hit call of the paper (q ≤ 0.05, log2 ratio ≤ -1)
Conditions in all cases: compound concentration: 200 uM; treatment time: 3 h
USP16 = USP16 (UniProt Q9Y5T5)
Procedure, shortened: (§1)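 Labelled DUBs from HEK293T lysate were NeutrAvidin-enriched, digested with LysC and trypsin, and run by diaPASEF LC-MS/MS. Before that, each 495 µg sample in Tris/CHAPS/IGEPAL buffer with protease inhibitors was treated in triplicate with fragment at 200 µM or vehicle for 3 h, then with Biotin-Ahx-Ub-VS at 0.5 µM final for 1 h. Values are average log2 ratios of fragment over vehicle by unpaired t-test, based on global-median-normalised Spectronaut label-free quantities from proteins with ≥2 unique peptides.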

USP19 = molecular target: T1, USP19 (UniProt O94966)
T1 sequence (whole entry): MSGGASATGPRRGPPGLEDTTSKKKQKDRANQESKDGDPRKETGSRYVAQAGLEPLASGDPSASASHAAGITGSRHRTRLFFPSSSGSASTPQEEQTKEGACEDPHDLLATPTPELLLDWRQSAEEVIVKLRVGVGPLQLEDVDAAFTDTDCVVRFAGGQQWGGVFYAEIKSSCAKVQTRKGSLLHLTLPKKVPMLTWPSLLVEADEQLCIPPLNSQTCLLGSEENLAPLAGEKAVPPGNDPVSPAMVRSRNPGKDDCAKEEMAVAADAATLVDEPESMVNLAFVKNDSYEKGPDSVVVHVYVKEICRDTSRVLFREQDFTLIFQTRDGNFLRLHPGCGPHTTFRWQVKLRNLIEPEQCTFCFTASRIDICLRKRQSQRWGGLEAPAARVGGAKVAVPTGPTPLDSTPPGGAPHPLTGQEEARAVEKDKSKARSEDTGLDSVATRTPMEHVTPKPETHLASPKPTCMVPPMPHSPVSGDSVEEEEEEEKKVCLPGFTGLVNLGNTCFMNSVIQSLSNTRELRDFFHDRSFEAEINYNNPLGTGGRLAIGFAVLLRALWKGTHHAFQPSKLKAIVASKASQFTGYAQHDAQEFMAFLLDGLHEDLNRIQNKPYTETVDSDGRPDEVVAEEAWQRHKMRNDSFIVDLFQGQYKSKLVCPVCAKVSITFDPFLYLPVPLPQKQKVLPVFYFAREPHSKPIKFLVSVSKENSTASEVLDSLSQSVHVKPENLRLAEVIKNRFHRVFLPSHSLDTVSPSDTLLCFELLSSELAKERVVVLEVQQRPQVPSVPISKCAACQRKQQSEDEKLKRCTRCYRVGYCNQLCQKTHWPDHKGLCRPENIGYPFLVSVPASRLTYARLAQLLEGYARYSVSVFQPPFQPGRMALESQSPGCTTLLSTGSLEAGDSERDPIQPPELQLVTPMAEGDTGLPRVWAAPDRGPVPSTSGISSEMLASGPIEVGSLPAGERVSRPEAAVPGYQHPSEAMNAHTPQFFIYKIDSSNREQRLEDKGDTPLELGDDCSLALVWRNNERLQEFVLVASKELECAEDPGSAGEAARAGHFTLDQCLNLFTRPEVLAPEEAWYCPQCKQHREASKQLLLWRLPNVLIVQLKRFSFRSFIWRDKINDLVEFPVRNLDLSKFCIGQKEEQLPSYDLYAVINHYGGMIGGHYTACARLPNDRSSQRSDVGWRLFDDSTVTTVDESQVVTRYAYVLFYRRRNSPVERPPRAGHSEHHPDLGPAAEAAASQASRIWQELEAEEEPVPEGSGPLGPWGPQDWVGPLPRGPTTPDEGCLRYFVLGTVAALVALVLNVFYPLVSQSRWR
Procedure, shortened: as §1

USP24 = USP24 (UniProt Q9UPU5)
Procedure, shortened: as §1

USP25 = molecular target: T2, USP25 (UniProt Q9UHP3)
T2 sequence (whole entry): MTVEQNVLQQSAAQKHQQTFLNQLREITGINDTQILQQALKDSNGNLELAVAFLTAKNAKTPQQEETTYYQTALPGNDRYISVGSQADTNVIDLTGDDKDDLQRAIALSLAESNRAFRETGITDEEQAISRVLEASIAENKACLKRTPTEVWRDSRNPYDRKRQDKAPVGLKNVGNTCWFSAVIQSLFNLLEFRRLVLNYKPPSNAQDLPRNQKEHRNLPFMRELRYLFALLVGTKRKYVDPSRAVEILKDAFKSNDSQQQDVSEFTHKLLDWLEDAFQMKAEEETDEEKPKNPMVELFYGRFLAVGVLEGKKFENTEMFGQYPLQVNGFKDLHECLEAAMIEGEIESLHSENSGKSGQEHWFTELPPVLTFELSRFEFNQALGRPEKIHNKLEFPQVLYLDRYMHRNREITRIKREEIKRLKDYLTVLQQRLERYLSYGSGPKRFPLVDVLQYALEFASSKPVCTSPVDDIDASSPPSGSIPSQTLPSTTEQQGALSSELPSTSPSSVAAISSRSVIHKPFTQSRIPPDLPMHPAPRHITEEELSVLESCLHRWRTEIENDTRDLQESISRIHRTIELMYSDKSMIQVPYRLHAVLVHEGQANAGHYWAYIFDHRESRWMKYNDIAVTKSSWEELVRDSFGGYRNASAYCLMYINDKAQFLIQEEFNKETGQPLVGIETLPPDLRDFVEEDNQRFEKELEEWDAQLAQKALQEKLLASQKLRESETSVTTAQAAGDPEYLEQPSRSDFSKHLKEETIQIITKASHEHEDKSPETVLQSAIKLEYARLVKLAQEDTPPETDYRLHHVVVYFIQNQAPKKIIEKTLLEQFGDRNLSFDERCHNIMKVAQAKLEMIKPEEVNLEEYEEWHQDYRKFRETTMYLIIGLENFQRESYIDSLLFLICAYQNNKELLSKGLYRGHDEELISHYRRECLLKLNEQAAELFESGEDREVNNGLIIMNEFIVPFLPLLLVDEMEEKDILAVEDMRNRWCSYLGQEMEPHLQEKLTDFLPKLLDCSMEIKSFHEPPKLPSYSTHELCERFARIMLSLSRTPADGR
Procedure, shortened: as §1

USP28 = molecular target: T3, USP28 (UniProt Q96RU2)
T3 sequence (whole entry): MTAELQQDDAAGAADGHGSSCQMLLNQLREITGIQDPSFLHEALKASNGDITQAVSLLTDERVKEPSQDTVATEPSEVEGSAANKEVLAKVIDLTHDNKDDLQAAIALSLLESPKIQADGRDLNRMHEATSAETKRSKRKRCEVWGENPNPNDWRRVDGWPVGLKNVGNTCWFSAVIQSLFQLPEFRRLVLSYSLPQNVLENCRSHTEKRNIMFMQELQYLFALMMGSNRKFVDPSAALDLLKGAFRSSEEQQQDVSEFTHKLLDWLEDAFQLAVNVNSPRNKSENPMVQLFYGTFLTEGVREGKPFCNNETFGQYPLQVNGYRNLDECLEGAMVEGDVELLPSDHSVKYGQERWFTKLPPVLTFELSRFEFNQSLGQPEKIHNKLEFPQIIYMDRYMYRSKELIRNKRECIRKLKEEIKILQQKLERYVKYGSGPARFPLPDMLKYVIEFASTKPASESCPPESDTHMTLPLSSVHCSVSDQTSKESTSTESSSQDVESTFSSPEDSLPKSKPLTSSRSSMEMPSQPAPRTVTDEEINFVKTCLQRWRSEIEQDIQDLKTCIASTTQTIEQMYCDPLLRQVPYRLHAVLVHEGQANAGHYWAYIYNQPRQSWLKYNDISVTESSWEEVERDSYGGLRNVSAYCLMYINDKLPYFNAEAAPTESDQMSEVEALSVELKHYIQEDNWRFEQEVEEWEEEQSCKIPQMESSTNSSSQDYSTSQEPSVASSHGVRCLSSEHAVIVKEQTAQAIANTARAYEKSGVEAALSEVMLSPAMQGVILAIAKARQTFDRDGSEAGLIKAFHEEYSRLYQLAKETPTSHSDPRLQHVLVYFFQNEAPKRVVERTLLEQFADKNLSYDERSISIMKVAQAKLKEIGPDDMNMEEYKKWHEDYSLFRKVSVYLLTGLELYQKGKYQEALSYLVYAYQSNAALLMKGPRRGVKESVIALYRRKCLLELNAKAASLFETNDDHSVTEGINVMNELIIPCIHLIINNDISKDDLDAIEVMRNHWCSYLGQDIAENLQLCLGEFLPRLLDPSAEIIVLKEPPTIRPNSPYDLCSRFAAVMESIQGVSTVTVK
Procedure, shortened: as §1

Measured: log2 ratio of Biotin-Ahx-Ub-VS probe labelling

USP24, sequence (Q9UPU5 whole entry): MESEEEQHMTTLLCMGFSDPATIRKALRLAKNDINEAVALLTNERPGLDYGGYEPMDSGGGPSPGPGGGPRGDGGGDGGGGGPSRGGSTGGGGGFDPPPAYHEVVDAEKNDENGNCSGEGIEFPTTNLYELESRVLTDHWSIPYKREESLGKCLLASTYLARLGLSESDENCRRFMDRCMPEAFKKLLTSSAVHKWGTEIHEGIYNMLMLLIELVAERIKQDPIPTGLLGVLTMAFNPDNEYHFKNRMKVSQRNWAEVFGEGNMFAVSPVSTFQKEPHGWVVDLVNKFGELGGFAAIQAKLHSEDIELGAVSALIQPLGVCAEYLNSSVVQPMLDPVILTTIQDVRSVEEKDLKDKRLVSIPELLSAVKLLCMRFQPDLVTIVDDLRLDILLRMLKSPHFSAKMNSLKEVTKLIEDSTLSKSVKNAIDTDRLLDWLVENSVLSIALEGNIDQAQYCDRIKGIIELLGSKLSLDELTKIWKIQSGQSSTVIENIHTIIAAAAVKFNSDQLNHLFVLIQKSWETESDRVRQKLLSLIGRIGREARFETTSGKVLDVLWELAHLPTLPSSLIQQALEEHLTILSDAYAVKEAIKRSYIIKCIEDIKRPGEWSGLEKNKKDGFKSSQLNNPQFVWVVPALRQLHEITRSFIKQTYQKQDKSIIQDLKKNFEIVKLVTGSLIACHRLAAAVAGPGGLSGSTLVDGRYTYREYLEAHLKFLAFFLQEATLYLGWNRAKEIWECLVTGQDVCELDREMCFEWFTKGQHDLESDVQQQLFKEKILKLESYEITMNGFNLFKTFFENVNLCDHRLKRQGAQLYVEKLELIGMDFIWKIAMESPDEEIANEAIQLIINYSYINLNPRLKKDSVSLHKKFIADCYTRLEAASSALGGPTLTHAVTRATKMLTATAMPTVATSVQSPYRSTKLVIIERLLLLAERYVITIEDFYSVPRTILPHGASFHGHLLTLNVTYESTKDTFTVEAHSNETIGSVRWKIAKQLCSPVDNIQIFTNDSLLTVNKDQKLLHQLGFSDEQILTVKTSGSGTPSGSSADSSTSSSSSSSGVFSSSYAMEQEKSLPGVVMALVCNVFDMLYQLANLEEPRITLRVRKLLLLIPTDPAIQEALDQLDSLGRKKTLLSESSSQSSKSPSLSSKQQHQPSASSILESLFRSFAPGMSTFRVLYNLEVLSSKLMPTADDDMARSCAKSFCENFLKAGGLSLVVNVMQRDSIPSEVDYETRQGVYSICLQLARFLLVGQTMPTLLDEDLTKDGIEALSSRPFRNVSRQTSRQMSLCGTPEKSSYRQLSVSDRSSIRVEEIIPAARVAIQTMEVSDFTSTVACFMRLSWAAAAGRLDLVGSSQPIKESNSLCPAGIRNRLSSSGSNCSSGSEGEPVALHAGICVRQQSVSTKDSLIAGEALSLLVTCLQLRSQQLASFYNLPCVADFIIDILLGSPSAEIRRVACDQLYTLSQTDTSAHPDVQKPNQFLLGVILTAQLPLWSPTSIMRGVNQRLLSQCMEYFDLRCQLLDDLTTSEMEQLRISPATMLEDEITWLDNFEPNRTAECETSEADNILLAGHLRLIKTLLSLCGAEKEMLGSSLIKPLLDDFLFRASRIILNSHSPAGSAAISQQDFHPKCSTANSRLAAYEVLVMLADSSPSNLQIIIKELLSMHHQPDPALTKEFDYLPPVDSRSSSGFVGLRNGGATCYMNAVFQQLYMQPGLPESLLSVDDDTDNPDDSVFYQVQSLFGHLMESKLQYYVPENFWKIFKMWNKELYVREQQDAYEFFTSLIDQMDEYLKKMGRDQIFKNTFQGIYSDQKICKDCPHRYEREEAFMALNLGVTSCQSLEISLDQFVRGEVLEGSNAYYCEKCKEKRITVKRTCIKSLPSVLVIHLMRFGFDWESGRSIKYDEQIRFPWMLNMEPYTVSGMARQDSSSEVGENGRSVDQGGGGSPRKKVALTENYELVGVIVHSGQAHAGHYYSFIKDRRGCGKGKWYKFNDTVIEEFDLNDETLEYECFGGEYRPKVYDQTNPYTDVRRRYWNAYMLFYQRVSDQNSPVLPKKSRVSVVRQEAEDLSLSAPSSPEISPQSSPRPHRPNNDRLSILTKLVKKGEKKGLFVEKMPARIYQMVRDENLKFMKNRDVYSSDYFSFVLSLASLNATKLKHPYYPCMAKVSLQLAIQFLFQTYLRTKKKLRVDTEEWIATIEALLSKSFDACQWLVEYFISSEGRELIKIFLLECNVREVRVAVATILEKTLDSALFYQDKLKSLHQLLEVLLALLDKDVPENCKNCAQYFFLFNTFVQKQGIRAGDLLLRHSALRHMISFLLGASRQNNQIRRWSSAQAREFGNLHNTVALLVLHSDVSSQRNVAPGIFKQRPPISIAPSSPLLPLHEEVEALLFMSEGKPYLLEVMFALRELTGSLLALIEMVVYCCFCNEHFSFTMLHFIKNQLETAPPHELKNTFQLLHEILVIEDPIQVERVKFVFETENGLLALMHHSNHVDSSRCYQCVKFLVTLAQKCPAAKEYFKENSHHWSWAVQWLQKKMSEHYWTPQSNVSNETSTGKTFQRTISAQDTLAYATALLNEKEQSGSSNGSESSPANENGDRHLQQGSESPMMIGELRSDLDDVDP
USP16, sequence (Q9Y5T5 whole entry, looked up, the tested form may be a part): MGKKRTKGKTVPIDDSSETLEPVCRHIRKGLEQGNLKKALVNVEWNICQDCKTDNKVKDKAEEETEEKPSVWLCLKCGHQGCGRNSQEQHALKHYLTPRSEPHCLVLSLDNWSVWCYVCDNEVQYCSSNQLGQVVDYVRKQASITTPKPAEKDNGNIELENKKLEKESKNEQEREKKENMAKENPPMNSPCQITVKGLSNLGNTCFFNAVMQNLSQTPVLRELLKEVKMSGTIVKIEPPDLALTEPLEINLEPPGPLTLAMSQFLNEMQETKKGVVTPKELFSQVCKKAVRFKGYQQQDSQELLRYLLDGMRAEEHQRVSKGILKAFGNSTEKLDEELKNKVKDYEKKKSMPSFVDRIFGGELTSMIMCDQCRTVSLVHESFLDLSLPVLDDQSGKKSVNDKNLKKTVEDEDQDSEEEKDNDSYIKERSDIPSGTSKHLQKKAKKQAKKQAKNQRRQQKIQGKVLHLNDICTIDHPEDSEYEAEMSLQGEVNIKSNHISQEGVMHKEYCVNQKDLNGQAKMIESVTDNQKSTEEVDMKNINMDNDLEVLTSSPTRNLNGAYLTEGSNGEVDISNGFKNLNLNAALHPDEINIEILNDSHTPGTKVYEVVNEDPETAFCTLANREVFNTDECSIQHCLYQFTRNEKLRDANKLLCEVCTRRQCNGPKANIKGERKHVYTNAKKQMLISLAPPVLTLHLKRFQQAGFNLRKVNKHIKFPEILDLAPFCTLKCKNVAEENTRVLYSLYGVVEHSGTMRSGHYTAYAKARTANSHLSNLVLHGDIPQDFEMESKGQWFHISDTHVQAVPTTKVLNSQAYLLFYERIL

Cl.Cn1nccc1C(NC(=O)CCl)c1ccccc1 (stereo not given)
inactive: USP16 -0.0928 | USP19 -0.0802 | USP24 -0.00471 | USP25 -0.455 | USP28 -0.472

From the supplement of paper PMC11732987, “Enantioselective OTUD7B fragment discovery through chemoproteomics screening and high-throughput optimisation” (Communications Chemistry, 2025)
